Experimental data from the supplement of paper PMC11732987, “Enantioselective OTUD7B fragment discovery through chemoproteomics screening and high-throughput optimisation” (Communications Chemistry, 2025).

Tests used:
Experiment in all cases: log2 ratio of Biotin-Ahx-Ub-VS probe labelling (fragment/DMSO); higher = less target engagement (more negative = stronger competition), active = hit call of the paper (q ≤ 0.05, log2 ratio ≤ -1)
Settings in all cases: compound concentration: 200 uM; treatment time: 3 h
[1] = target: T1, USP42 (UniProt Q9H9J4)
T1 sequence (whole entry): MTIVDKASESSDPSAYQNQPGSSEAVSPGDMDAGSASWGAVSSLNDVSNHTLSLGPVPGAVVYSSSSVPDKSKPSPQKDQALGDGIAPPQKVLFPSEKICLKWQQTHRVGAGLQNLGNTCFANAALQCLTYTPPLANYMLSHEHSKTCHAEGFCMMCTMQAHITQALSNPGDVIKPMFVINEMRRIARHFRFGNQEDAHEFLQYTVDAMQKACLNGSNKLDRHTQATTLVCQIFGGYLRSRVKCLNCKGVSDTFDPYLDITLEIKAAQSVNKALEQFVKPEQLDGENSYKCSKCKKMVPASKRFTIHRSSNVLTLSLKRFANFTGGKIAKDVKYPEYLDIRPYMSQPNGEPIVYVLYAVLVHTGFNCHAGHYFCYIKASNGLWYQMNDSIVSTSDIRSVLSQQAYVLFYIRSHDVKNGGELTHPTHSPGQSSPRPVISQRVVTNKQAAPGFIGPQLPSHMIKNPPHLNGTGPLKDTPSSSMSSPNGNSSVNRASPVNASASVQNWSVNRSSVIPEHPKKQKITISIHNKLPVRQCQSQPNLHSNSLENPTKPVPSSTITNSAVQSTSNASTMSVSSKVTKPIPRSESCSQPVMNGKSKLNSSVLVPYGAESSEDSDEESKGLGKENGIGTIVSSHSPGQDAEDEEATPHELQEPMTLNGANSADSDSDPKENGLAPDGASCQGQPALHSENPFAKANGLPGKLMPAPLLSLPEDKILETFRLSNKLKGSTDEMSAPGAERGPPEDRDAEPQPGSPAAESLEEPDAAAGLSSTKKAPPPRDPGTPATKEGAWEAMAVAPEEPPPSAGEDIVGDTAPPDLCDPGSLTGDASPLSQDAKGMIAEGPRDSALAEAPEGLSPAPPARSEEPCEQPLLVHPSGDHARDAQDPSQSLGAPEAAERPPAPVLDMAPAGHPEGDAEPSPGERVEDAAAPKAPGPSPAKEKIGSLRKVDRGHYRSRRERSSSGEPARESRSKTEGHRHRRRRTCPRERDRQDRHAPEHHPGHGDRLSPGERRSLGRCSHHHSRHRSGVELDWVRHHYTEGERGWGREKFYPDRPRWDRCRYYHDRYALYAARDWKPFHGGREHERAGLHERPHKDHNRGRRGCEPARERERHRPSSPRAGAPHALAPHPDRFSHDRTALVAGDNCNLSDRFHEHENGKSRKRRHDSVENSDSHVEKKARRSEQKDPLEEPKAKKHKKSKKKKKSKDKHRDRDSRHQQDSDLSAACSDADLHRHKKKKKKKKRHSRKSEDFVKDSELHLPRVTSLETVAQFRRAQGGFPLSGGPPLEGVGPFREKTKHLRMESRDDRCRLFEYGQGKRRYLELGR
Method in brief: (§1)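 Labelled DUBs from HEK293T lysate were NeutrAvidin-enriched, digested with LysC and trypsin, and run by diaPASEF LC-MS/MS. Before that, each 495 µg sample in Tris/CHAPS/IGEPAL buffer with protease inhibitors was treated in triplicate with fragment at 200 µM or vehicle for 3 h, then with Biotin-Ahx-Ub-VS at 0.5 µM final for 1 h. Values are average log2 ratios of fragment over vehicle by unpaired t-test, based on global-median-normalised Spectronaut label-free quantities from proteins with ≥2 unique peptides.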

[2] = target: USP46 (UniProt P62068)
Method in brief: as §1

[3] = target: T2, USP47 (UniProt Q96K76)
T2 sequence (whole entry): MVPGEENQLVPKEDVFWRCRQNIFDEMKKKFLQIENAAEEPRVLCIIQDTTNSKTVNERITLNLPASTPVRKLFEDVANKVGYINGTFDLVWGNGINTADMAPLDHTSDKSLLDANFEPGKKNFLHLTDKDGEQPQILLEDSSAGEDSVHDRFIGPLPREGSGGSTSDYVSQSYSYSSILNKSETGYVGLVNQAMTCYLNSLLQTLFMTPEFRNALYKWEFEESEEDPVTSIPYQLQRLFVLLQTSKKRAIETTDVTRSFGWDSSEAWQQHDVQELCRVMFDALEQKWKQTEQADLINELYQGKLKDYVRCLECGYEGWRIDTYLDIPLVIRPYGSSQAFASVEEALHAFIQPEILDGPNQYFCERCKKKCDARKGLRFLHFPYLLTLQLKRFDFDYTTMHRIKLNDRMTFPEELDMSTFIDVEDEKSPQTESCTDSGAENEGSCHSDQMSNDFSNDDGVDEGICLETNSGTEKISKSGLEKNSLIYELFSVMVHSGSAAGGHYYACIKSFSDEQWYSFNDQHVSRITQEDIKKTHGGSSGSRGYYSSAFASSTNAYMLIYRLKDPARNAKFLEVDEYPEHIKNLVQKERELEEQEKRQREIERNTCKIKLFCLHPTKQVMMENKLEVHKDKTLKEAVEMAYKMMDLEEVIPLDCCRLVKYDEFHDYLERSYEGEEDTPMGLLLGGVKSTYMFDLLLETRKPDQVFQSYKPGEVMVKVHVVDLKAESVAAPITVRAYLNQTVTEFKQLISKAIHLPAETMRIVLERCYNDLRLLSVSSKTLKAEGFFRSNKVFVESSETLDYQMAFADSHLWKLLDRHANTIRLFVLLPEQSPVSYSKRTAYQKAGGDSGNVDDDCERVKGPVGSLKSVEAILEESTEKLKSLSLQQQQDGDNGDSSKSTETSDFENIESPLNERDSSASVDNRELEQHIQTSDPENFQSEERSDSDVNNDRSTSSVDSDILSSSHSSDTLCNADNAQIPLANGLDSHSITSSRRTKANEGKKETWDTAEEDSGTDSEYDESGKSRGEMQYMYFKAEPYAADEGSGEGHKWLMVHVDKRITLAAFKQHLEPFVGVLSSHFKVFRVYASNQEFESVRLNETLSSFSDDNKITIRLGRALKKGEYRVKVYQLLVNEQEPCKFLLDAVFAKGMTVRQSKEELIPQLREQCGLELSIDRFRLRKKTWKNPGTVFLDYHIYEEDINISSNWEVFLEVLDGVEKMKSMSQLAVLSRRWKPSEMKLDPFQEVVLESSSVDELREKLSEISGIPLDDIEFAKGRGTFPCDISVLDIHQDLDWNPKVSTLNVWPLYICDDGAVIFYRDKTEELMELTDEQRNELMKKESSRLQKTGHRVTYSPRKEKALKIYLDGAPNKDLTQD
Method in brief: as §1

[4] = target: T3, USP48 (UniProt Q86UV5)
T3 sequence (whole entry): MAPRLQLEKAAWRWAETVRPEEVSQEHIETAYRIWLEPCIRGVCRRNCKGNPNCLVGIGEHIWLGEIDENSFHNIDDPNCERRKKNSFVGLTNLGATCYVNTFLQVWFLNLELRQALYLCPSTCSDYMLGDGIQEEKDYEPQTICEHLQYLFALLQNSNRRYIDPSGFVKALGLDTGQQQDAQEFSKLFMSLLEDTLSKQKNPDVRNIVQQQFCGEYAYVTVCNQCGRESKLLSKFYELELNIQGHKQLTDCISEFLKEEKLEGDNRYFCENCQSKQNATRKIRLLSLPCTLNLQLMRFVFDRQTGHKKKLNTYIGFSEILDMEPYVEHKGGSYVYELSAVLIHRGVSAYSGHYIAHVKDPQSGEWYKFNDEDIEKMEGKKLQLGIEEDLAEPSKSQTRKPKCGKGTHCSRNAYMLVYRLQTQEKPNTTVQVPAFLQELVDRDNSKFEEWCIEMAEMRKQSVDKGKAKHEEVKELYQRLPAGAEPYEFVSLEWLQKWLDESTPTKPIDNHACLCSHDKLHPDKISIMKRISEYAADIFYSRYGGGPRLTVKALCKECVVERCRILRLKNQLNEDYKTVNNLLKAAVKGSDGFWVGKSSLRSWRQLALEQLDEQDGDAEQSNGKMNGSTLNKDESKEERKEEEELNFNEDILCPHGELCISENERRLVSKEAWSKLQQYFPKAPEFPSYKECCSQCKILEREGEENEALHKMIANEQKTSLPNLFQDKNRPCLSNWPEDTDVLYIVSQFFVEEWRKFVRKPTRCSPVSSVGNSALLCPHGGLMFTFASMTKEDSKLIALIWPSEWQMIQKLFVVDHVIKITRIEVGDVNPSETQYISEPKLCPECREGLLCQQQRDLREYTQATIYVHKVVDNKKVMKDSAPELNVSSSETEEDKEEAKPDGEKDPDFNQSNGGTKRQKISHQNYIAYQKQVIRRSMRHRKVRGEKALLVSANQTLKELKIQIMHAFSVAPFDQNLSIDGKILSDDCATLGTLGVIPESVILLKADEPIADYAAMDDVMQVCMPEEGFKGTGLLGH
Method in brief: as §1

[5] = target: T4, USP5 (UniProt P45974)
T4 sequence (whole entry): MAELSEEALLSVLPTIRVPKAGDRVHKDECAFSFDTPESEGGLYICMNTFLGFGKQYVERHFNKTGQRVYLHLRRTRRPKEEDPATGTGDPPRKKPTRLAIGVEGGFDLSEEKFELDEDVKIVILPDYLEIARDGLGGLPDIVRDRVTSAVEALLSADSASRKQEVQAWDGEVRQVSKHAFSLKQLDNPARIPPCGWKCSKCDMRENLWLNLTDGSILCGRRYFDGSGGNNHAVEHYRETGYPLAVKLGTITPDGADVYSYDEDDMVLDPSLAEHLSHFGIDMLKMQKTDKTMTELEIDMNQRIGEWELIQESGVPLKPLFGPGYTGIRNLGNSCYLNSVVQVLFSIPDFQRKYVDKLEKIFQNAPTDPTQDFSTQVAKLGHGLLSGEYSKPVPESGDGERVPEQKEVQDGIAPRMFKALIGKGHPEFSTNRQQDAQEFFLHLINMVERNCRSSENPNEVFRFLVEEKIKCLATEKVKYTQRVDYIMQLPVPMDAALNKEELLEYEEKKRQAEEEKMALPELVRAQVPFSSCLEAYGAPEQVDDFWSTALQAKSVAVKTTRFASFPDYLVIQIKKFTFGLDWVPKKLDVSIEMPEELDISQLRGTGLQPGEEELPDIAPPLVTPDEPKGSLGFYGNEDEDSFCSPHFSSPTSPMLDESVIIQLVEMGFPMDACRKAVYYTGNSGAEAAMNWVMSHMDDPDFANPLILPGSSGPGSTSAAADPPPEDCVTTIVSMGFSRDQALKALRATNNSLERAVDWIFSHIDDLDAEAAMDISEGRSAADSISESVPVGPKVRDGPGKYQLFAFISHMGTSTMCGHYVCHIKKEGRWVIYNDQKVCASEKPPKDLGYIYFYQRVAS
Method in brief: as §1

[6] = target: USP54 (UniProt Q70EL1)
Method in brief: as §1

[7] = target: USP7 (UniProt Q93009)
Method in brief: as §1

[8] = target: T5, USP8 (UniProt P40818)
T5 sequence (whole entry): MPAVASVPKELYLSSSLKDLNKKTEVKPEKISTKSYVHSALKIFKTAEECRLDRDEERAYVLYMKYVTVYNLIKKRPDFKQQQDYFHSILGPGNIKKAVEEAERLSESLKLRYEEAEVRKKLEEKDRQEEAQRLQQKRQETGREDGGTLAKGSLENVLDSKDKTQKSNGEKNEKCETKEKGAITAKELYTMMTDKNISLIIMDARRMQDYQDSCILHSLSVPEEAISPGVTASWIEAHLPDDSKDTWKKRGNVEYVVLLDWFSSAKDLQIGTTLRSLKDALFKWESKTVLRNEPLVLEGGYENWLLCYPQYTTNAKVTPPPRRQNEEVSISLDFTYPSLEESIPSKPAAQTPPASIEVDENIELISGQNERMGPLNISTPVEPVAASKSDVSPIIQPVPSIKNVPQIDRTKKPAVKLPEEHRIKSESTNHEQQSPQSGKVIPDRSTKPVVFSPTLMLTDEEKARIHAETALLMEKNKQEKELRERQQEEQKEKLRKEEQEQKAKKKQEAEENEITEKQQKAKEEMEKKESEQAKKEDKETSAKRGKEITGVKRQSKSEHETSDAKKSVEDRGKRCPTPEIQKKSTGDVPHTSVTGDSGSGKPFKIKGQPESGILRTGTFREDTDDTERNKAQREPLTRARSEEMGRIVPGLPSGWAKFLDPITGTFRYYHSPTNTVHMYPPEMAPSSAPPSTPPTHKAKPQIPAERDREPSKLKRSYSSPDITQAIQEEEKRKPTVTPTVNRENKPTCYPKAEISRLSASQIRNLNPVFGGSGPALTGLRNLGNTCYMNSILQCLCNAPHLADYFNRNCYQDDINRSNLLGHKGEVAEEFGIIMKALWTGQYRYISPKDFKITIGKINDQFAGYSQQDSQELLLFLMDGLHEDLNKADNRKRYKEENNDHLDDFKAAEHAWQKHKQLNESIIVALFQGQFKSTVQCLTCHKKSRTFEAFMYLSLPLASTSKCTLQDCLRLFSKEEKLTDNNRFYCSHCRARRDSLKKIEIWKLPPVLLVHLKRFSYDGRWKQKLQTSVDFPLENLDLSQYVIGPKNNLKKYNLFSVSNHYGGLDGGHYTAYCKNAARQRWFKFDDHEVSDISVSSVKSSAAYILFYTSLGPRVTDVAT
Method in brief: as §1

[9] = target: USP9X (UniProt Q93008)
Method in brief: as §1

[10] = target: UniProt O00487
Method in brief: as §1

Measured: log2 ratio of Biotin-Ahx-Ub-VS probe labelling

Chain of UniProt O00487 (O00487 whole entry): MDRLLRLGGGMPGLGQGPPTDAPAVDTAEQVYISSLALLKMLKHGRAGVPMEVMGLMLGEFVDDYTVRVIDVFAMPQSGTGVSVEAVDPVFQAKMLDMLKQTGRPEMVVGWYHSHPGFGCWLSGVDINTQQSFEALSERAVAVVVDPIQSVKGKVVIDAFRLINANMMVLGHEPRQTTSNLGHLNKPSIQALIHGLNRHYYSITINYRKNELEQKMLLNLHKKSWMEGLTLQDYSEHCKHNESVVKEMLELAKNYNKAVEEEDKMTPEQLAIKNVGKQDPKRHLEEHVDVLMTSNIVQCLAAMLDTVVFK
Chain of USP9X (Q93008 whole entry): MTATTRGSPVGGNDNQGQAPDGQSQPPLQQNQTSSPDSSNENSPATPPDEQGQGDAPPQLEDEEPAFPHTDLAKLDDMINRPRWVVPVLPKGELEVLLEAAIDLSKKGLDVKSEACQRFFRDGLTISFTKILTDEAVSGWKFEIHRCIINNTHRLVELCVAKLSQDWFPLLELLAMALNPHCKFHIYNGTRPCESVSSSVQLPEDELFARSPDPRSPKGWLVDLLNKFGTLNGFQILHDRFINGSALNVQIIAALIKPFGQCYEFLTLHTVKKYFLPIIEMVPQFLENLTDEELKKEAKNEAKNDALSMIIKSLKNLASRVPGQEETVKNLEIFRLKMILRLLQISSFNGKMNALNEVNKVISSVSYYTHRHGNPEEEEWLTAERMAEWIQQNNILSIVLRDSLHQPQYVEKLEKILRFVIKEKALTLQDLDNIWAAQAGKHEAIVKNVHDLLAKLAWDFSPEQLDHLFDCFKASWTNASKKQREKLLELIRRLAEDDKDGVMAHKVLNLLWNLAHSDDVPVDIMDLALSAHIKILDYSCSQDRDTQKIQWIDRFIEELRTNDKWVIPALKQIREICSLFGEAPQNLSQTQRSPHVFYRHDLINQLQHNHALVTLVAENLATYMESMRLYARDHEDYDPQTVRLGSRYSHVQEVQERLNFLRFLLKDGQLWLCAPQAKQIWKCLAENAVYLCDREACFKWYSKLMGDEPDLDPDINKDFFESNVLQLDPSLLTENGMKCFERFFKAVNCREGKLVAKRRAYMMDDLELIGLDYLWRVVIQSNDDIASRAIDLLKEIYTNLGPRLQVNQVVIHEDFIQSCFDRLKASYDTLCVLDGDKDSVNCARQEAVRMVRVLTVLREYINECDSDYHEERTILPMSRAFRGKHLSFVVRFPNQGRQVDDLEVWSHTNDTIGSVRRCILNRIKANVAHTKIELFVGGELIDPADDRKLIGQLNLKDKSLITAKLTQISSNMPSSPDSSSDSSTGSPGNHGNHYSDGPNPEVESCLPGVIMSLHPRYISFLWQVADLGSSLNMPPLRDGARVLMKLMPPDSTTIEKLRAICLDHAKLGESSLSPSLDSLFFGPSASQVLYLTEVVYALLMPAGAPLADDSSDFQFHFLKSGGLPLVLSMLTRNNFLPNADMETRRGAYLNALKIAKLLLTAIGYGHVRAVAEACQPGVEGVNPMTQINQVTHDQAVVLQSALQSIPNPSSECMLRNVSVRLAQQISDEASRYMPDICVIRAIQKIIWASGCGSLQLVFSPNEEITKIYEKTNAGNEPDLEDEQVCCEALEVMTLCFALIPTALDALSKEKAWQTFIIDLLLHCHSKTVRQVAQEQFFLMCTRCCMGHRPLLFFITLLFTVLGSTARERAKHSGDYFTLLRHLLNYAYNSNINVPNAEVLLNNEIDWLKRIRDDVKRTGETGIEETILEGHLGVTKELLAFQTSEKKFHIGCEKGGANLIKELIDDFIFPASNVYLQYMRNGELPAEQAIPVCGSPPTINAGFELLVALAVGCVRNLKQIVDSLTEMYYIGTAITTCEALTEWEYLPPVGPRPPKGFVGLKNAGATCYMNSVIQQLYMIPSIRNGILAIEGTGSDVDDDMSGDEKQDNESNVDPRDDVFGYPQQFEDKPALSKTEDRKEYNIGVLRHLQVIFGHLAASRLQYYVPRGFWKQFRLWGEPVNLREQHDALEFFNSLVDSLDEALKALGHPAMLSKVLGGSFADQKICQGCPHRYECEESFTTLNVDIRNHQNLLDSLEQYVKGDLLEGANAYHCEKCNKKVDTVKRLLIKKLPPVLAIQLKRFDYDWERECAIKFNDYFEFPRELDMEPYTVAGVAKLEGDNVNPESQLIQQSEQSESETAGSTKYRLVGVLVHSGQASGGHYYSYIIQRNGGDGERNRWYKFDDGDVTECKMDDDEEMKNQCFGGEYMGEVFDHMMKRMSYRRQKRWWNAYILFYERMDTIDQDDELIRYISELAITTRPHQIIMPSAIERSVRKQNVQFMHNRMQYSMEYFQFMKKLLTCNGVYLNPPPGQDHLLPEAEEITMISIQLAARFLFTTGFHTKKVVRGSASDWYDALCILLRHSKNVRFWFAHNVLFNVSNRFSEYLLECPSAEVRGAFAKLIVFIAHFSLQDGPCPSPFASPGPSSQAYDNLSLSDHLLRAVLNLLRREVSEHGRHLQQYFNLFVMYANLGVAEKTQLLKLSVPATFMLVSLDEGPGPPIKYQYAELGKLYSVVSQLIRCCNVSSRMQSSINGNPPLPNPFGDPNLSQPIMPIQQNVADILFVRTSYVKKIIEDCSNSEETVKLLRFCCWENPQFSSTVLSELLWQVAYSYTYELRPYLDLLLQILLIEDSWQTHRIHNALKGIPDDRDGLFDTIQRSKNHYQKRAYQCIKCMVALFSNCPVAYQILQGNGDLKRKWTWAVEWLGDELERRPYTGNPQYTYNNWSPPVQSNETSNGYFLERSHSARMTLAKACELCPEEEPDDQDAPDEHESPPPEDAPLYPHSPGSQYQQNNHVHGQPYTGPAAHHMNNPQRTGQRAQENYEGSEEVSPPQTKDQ
Chain of USP7 (Q93009 whole entry, looked up): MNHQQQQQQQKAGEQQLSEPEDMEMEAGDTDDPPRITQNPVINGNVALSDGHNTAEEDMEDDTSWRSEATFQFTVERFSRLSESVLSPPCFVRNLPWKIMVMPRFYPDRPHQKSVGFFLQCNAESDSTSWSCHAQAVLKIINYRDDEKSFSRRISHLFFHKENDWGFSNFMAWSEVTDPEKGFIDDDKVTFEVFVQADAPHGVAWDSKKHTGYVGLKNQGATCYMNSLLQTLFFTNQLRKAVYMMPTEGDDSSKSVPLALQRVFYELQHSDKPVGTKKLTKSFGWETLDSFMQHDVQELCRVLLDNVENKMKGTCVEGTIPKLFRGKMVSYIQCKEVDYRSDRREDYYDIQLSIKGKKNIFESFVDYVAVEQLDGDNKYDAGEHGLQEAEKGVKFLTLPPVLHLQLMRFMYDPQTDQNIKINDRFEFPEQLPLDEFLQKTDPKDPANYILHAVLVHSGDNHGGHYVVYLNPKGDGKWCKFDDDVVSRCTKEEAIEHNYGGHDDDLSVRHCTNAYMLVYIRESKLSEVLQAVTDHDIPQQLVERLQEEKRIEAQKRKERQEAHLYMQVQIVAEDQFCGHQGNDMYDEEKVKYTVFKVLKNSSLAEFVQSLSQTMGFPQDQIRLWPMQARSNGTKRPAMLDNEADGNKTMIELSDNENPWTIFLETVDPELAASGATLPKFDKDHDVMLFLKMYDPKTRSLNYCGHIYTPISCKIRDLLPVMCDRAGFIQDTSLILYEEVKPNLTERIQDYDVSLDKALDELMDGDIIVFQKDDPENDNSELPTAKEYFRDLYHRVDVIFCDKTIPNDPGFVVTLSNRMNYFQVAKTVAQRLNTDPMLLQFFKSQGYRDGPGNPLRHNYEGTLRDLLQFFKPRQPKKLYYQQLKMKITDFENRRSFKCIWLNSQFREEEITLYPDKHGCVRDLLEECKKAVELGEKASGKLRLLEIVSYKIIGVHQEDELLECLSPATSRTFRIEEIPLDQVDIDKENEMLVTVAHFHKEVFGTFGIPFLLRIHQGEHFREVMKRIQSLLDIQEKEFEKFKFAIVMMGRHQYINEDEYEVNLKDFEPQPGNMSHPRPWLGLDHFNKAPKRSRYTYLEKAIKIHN
Chain of USP46 (P62068 whole entry): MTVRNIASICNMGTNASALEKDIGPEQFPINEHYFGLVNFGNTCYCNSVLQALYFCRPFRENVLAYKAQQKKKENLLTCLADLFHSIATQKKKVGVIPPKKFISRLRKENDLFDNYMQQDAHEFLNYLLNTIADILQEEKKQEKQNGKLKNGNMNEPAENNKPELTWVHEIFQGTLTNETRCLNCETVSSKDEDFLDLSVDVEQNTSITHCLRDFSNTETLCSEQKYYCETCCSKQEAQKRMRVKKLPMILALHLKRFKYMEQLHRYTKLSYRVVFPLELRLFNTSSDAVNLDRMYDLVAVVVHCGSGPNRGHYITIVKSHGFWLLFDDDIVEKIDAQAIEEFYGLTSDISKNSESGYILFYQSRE

O=C(CCl)NCCc1cccc2ccccc12
inactive: [1] 0.608 | [2] -0.0148 | [3] 0.102 | [4] -0.131 | [5] 0.258 | [6] -0.0844 | [7] -0.217 | [8] -0.118 | [9] 0.0346 | [10] 0.00956
